# The full data set covers some 7,900 targets. This sample favours those with a hit. About 0.6% of all pairs of compound and target were hits.
# Compound: CS(=O)(=O)c1ccc(-c2cnc(N)c(C(=O)Nc3ccccc3)n2)cc1
# Assay: log2 fold change, soluble protein after heating vs DMSO (PISA); higher = thermal stabilisation; K562 cells, 10 uM, 30 min; active = over 0.2 and 3.5 SD of the protein, either way, in both replicates (recomputed)
# Outline: (§1)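 For each measurement, 10 μM compound was applied for 30 min to K562 cells at 2×10^6 cells/mL. Aliquots were heated for 3 min across 48°C-58°C, pooled, and extracted in PBS with 0.5% NP-40 at 4°C; the supernatant after 21,000xg for 90 min was soluble protein. This was quantified by TMTpro 16plex LC-MS/MS with channel sums equalised, and thermal stability was reported relative to control samples from duplicates, on a log2 fold-change scale.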
# Sequence of UniProt Q8N8J7 (Q8N8J7 whole entry, looked up): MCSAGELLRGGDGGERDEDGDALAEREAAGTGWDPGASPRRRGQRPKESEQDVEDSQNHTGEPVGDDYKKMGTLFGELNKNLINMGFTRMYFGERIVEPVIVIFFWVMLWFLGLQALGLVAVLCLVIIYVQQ
# Sequence of UniProt O15121 (O15121 whole entry, looked up): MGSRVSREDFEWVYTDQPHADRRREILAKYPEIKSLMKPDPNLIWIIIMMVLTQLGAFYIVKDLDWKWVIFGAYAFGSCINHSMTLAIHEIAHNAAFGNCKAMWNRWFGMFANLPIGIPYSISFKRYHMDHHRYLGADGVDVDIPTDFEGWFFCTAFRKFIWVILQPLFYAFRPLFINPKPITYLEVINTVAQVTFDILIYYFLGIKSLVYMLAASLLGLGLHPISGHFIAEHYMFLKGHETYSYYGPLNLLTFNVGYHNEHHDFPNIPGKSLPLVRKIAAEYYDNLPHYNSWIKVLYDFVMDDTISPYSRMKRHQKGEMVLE
# Sequence of UniProt P25774 (P25774 whole entry, looked up): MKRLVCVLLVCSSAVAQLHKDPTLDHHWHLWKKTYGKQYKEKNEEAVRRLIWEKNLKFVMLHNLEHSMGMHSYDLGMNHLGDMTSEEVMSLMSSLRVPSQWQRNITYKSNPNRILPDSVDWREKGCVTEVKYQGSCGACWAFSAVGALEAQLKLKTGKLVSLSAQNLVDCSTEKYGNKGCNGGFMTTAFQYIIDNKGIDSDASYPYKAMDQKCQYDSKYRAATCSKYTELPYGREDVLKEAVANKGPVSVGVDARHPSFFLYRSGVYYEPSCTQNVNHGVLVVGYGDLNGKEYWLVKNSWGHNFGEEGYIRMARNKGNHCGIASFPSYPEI
# Sequence of UniProt O43432 (O43432 whole entry, looked up): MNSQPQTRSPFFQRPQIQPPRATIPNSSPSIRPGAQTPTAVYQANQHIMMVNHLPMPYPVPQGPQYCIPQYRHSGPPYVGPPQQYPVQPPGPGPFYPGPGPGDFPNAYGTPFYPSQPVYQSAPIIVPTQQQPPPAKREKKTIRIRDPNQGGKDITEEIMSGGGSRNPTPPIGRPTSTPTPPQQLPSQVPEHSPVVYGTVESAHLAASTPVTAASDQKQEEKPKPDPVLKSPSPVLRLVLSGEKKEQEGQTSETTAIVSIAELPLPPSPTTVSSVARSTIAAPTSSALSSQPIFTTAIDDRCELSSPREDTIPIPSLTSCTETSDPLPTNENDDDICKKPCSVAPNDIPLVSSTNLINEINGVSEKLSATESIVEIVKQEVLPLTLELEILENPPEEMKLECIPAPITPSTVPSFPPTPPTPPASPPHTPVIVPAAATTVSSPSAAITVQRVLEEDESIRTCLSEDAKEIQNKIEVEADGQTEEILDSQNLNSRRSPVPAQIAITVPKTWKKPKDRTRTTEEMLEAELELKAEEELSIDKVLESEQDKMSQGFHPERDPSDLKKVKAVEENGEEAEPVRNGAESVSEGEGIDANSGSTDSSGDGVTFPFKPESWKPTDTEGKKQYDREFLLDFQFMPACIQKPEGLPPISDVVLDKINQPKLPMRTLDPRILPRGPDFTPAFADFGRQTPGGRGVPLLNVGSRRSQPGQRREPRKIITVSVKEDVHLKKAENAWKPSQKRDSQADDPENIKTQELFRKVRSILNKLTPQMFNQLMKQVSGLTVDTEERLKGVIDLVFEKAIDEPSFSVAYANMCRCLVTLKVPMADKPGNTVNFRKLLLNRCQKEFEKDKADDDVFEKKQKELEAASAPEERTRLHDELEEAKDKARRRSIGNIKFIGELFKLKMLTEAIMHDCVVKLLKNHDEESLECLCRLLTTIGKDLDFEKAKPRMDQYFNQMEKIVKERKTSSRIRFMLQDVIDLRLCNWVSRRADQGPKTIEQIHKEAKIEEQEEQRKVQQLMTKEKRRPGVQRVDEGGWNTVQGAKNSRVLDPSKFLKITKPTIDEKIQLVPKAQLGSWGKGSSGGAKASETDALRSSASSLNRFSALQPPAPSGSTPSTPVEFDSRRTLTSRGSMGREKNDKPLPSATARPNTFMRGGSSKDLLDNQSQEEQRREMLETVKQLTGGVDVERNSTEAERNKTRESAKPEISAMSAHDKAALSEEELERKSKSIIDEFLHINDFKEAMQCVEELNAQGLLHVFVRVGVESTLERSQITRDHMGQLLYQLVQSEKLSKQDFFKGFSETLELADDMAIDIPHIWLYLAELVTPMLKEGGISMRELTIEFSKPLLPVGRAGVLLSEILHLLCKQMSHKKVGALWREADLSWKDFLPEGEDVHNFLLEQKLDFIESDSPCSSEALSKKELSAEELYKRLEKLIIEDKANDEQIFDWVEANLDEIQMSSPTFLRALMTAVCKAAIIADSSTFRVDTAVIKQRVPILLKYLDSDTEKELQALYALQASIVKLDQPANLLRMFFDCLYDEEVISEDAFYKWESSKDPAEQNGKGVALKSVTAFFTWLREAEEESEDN
# Sequence of UniProt Q8N612 (Q8N612 whole entry, looked up): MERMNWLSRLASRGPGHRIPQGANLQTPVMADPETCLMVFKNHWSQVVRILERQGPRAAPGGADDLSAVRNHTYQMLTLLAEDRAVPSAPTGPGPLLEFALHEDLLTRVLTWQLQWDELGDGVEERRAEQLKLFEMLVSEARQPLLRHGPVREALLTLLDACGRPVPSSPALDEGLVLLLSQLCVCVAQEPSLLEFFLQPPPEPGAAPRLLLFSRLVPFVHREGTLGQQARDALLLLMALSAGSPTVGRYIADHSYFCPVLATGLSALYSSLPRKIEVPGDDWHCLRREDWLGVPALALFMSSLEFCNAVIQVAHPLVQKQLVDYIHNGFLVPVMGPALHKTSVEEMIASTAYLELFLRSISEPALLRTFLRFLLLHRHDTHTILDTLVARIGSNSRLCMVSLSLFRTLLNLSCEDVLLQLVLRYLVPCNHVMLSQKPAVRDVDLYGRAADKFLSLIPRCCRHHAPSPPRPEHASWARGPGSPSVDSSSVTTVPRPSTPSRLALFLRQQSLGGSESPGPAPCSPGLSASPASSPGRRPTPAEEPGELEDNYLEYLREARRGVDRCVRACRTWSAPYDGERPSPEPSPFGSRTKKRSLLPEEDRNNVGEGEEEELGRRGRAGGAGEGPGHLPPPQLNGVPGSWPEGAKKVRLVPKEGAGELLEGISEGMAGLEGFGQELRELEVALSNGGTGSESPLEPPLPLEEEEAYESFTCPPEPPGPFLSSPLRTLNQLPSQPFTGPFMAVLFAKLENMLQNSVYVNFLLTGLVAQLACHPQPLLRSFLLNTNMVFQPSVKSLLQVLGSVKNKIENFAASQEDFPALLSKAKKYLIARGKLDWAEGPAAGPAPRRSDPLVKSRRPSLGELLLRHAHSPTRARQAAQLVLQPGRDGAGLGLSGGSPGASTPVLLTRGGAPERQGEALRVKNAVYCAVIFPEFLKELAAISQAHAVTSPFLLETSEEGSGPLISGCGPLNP
# Sequence of UniProt Q8TCE6 (Q8TCE6 whole entry, looked up): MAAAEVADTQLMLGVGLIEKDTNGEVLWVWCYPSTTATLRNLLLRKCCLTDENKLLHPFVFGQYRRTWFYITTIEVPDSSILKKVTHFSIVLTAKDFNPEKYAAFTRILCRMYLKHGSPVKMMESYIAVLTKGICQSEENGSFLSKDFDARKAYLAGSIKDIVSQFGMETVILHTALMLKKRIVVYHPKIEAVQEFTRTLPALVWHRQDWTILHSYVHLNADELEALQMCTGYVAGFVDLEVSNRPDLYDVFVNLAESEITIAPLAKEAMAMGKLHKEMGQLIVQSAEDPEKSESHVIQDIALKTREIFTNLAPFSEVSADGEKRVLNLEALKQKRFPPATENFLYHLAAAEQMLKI
# Sequence of UniProt Q8NBI2 (Q8NBI2 whole entry, looked up): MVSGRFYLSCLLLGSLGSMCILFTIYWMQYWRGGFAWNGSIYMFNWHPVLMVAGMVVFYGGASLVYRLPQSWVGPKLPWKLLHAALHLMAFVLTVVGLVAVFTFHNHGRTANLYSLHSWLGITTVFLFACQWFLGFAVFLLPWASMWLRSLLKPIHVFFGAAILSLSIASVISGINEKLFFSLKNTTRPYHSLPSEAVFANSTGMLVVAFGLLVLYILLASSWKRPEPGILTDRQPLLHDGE
# Sequence of UniProt Q4LDG9 (Q4LDG9 whole entry, looked up): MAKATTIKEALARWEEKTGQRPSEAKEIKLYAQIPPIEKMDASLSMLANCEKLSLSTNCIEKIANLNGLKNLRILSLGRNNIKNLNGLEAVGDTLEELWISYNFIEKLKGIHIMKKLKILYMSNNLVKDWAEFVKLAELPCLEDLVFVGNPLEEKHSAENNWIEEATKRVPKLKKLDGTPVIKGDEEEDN
# Sequence of UniProt Q9UER7 (Q9UER7 whole entry, looked up): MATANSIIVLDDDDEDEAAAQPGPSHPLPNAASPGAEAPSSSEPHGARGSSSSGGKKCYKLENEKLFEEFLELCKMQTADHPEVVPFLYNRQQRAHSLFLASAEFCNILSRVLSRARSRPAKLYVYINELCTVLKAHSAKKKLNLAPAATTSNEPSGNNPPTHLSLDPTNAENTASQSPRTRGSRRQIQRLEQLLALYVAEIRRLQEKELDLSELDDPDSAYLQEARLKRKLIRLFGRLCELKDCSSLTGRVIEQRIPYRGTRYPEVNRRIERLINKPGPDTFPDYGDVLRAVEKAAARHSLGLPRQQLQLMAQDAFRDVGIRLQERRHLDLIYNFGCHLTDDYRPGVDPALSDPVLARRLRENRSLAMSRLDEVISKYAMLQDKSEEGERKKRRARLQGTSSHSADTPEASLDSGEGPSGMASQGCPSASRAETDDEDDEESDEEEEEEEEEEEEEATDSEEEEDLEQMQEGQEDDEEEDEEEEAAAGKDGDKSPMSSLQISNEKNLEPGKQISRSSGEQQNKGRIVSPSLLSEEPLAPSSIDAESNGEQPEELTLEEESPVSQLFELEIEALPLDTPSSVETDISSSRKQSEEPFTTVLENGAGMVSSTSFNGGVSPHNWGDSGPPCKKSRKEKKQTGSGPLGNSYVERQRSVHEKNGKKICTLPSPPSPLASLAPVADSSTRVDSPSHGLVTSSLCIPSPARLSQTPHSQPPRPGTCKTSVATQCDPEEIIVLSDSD
row,Target,log2 fold change
1,CTSS (UniProt P25774),-0.007 (inactive)
2,CWF19L2 (UniProt Q2TBE0),-0.024 (inactive)
3,DCAF4 (UniProt Q8WV16),-0.06 (inactive)
4,CYB561A3 isoform 2 (UniProt Q8NBI2),0 (inactive)
5,ELOVL5 isoform 2 (UniProt Q9NYP7),0.038 (inactive)
6,DENND10 (UniProt Q8TCE6),0.046 (inactive)
7,DAXX (UniProt Q9UER7),0.154 (inactive)
8,EGR1 (UniProt P18146),0.063 (inactive)
9,DCAF12 (UniProt Q5T6F0),-0.101 (inactive)
10,FAM241A (UniProt Q8N8J7),-0.235 (inactive)
11,EDRF1 (UniProt Q3B7T1),0.024 (inactive)
12,FAM135A (UniProt Q9P2D6),0.087 (inactive)
13,EIF4G3 isoform 3 (UniProt O43432),0.053 (inactive)
14,DDB1 isoform 2 (UniProt Q16531),0.009 (inactive)
15,EID1 (UniProt Q9Y6B2),-0.14 (inactive)
16,ERF (UniProt P50548),0.173 (inactive)
17,DEGS1 (UniProt O15121),0.064 (inactive)
18,EPHB4 (UniProt P54760),0.15 (inactive)

# Compound: C[C@@H](Oc1cc(-c2cnn(C3CCNCC3)c2)cnc1N)c1c(Cl)ccc(F)c1Cl [crizotinib]
# Assay: as above
# Outline: as §1
row,Target,log2 fold change
1,EIF2AK3 (UniProt Q9NZJ5),-0.062 (inactive)
2,DOLPP1 (UniProt Q86YN1),-0.082 (inactive)
3,CTSS (UniProt P25774),0.063 (inactive)
4,CWF19L2 (UniProt Q2TBE0),-0.034 (inactive)
5,DNAL1 (UniProt Q4LDG9),-0.035 (inactive)
6,CYB561A3 isoform 2 (UniProt Q8NBI2),-0.05 (inactive)
7,DAXX (UniProt Q9UER7),0.098 (inactive)
8,DLK1 (UniProt P80370),-0.108 (inactive)
9,FAM117B (UniProt Q6P1L5),0.563 (inactive)
10,FAM241A (UniProt Q8N8J7),0.117 (inactive)
11,DERPC (UniProt P0CG12),0.029 (inactive)
12,FADS1 (UniProt F5GYH4),-0.079 (inactive)
13,EIF4G3 isoform 3 (UniProt O43432),-0.106 (inactive)
14,DENND1A isoform 6 (UniProt Q8TEH3),-0.231 (inactive)
15,FAM160A2 isoform 2 (UniProt Q8N612),-0.004 (inactive)
16,CYP24A1 (UniProt Q07973),-0.043 (inactive)

# Compound: C[C@@H]1COCCN1C2=NC(=NC(=C2)C3(CC3)S(=O)(=O)C)C4=C5C=CNC5=CC=C4
# Assay: as above
# Outline: as §1
row,Target,log2 fold change
1,EIF2AK3 (UniProt Q9NZJ5),0.181 (inactive)
2,DOP1A (UniProt Q5JWR5),0.007 (inactive)
3,DNAL1 (UniProt Q4LDG9),0.011 (inactive)
4,DCAF4 (UniProt Q8WV16),0.032 (inactive)
5,ELOVL5 isoform 2 (UniProt Q9NYP7),0.048 (inactive)
6,DENND10 (UniProt Q8TCE6),0.298 (active)
7,DLK1 (UniProt P80370),-0.151 (inactive)
8,EGR1 (UniProt P18146),0.259 (inactive)
9,FAM117B (UniProt Q6P1L5),0.007 (inactive)
10,EDRF1 (UniProt Q3B7T1),0.055 (inactive)
11,EEF2K (UniProt O00418),-0.044 (inactive)
12,EPHX2 (UniProt E5RI53),0.067 (inactive)
13,ELOVL7 (UniProt A1L3X0),0.088 (inactive)
14,FAM135A (UniProt Q9P2D6),0.038 (inactive)
15,DDB1 isoform 2 (UniProt Q16531),0.118 (inactive)
16,EID1 (UniProt Q9Y6B2),-0.424 (inactive)
17,ERF (UniProt P50548),-0.05 (inactive)
18,DEGS1 (UniProt O15121),0.062 (inactive)
19,FAM160A2 isoform 2 (UniProt Q8N612),0.042 (inactive)
20,"DDX46, A0A0C4DG89",-0.009 (inactive)

# Compound: C[C@H](C1=CC=C(C=C1)C(=O)NC2=C3C=CNC3=NC=C2)N
# Assay: as above
# Outline: as §1
row,Target,log2 fold change
1,EIF2AK3 (UniProt Q9NZJ5),0.109 (inactive)
2,DOLPP1 (UniProt Q86YN1),-0.135 (inactive)
3,CTSS (UniProt P25774),0.059 (inactive)
4,EHBP1 (UniProt Q8NDI1),0.158 (inactive)
5,CWF19L2 (UniProt Q2TBE0),0.027 (inactive)
6,DNAL1 (UniProt Q4LDG9),0.025 (inactive)
7,CYB561A3 isoform 2 (UniProt Q8NBI2),-0.073 (inactive)
8,ELOVL5 isoform 2 (UniProt Q9NYP7),-0.004 (inactive)
9,DENND10 (UniProt Q8TCE6),-0.015 (inactive)
10,DAXX (UniProt Q9UER7),0.106 (inactive)
11,DLK1 (UniProt P80370),-0.133 (inactive)
12,EGR1 (UniProt P18146),-0.518 (inactive)
13,FAM117B (UniProt Q6P1L5),-0.021 (inactive)
14,FAM241A (UniProt Q8N8J7),-0.007 (inactive)
15,EDRF1 (UniProt Q3B7T1),-0.008 (inactive)
16,EEF2K (UniProt O00418),0.4 (inactive)
17,F2RL3 (UniProt Q96RI0),-0.159 (inactive)
18,EIF4G1 (UniProt Q04637),0.184 (inactive)
19,ELOVL7 (UniProt A1L3X0),0.037 (inactive)
20,EIF4G3 isoform 3 (UniProt O43432),0.074 (inactive)
21,DEGS1 (UniProt O15121),-0.047 (inactive)
22,DNAJB1 (UniProt M0R128),-0.018 (inactive)
23,FAM160A2 isoform 2 (UniProt Q8N612),-0.041 (inactive)
24,DBNL (UniProt Q9UJU6),-0.166 (inactive)

# Reference: the supplement of paper PMC10849652
